Assay outcomes from PubChem BioAssay.
The list is not random: actives were taken first. Their share in the collection is about 21%.
Sm TGR inh = blocks Schistosoma mansoni thioredoxin glutathione reductase; purified TGR, DTNB reduction, TNB absorbance 405 nm; Q962Y6; actives 3% (n = 360,000); Potency, µM (series often up to 114 µM), actives largely listed as inhibitors; further: nearly all actives have a fitted effect of over 60% in size
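Kinetic colorimetric format: TGR-catalysed, NADPH-driven DTNB reduction monitored via TNB absorbance. Enzyme dispensed at 20 nM; compound exposure 15 min at room temperature before reaction start.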
Pf growth 96h = P. falciparum growth inhibition at 96 hours; P. falciparum luciferase reporter growth, 96 h; Potency, µM (highest dose often 28.7 µM), most hits filed as inhibitors; actives 6.9% (n = 320,000)
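P. falciparum expressing integrated firefly luciferase grown in erythrocytes (2% hematocrit, 0.05% parasitemia final) with compounds for 96 hours at 37 C, 5% CO2. Growth inhibition read as loss of luminescence after adding luciferase detection reagent.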
Shiga inhibitor = Shiga toxin inhibition | Vero cells, Shiga toxin protein synthesis inhibition reporter | inhibition, % at 38.7 µM | actives 9.2% (n = 290,000) | AID 2315; in the data active means inhibition mostly above about 28%, no sharp cut-off; inactive means mostly below about 43%
CHX counter = affects cycloheximide protein synthesis inhibition readout, counter-screen | cell reporter, cycloheximide protein synthesis inhibition counterscreen | max response, % | actives 12% (n = 300,000); in the data active means max response mostly above about 13%, no sharp cut-off; inactive means mostly below about 14%; further: read at 38.3 µM for the half of the compounds with a filed dose
Pf growth 48h = inhibits P. falciparum growth in the first generation, 48 h. P. falciparum luciferase growth in erythrocytes, 48 h. Potency, µM (highest dose often 28.7 µM), most hits filed as inhibitors. actives 5.9% (n = 310,000). AID 504832
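Read-out is firefly luciferase luminescence from an integrated reporter in P. falciparum, so falling signal marks reduced parasite growth. Infected erythrocytes were at 2% hematocrit and 0.1% parasitemia (final) in Albumax-supplemented RPMI 1640.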
NS1 inh = blocks influenza NS1 protein function. Potency, µM (doses to about 46.1 µM). actives 0.4% (n = 270,000). AID 2326; calls by dose curve; further: actives are rising curves; nearly all actives have a fitted effect of over 50% in size
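Read-out: OD600 growth recovery of NS1-expressing budding yeast. Cells grown overnight at 30C in -URA glucose medium, washed, resuspended and diluted 1:100 in 2% galactose assay medium, pH 6.0. Same strain lacking NS1 served as positive control.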
Large screens that a line does not name were inactive. Unless noted, the call rests on the fitted dose curve; in most records, active means well fitted curve in the direction sought with a large enough effect; inconclusive means small, poorly fitted or top-dose-only effect, or another doubt; inactive means no such curve, though single readings can be large; an effect the other way counts as inactive or inconclusive.

COc1ccc(CN(C(=O)c2snc(C(N)=O)c2N)C(C(=O)NC(C)(C)C)c2ccco2)cc1 (stereo unspecified)	Sm TGR inh inconclusive, Pf growth 96h 9.28µM, Pf growth 48h inconclusive
CCOc1ccccc1C1N=C(c2ccc(OC)cc2)CC(c2ccccc2O)N1 (stereo unspecified)	Shiga inhibitor 114, CHX counter 46 (no result: NS1 inh)
Fc1ccc(NC(=S)NCc2ccc3c(c2)OCO3)cc1	none (no result: NS1 inh)
CS(=O)(=O)n1nc(-c2ccc(Cl)cc2)nc1N	Shiga inhibitor 20, CHX counter 20
CC(=O)c1ccc(NC(=O)C2(c3ccccc3)CC2(Cl)Cl)cc1 (stereo unspecified)	Pf growth 96h inconclusive, Shiga inhibitor 88, CHX counter 40, Pf growth 48h inconclusive
Cn1ccnc1CN1CCN(C(=O)c2cc(COc3ccc(F)c(F)c3)on2)CC1	none
CCN(C(=O)CN1C(=O)NC(c2ccccc2)(c2ccc(C)c(C)c2)C1=O)C1CCCCC1 (stereo unspecified)	Pf growth 96h 3.3µM, Pf growth 48h 6.6µM (no result: Shiga inhibitor, CHX counter, NS1 inh)
Cc1ccc(N=C2NC(=O)/C(=C\c3ccco3)S2)cc1	Pf growth 96h inconclusive, Shiga inhibitor 46, CHX counter 28, Pf growth 48h inconclusive
CC(C)(C)C(=O)Nc1ccc2nc(SCC(=O)N3CCCC3)sc2c1	none (no result: Pf growth 96h, Shiga inhibitor, CHX counter, Pf growth 48h, NS1 inh)
O=C(O)c1ccccc1SCCS(=O)(=O)c1ccc(Cl)cc1Cl	Sm TGR inh 45µM
CC1=C(C(=O)Nc2cccnc2)C(c2ccc(F)cc2)n2nc(SCc3ccccc3)nc2N1 (stereo unspecified)	none (no result: Pf growth 96h, Shiga inhibitor, CHX counter, Pf growth 48h, NS1 inh)
NC[C@@H]1O[C@H](C23CC4CC(CC(C4)C2)C3)Cc2c1ccc(O)c2O	Sm TGR inh 7.9µM, Pf growth 96h 5.9µM, Pf growth 48h 9.3µM
COc1cc(SC)ccc1C(=O)Nc1nc2ccccc2[nH]1	Pf growth 96h 0.17µM, Pf growth 48h inconclusive
CCc1nc(Nc2ccc(OC)cc2OC)c2oc3ccccc3c2n1	Pf growth 96h inconclusive, Pf growth 48h inconclusive
Cc1ccc(-n2nc3cc(C)c(N)cc3n2)cc1	Shiga inhibitor 96, CHX counter 53 (no result: Pf growth 96h)
CC(C)OC(=O)c1c(NC(=O)C2c3ccccc3Oc3ccccc32)sc2c1CCCC2	none (no result: Pf growth 96h, Shiga inhibitor, CHX counter, Pf growth 48h, NS1 inh)
COc1ccc(Oc2ncnc3c2oc2ccccc23)cc1	none (no result: Pf growth 96h, Shiga inhibitor, CHX counter, Pf growth 48h, NS1 inh)
CC1Cc2cc(/C(O)=C3/C(=O)C(=O)N(Cc4cccnc4)C3c3cccc(O)c3)ccc2O1 (stereo unspecified)	Shiga inhibitor 66, CHX counter 34
Cn1c(-c2ccccc2)c(C=O)c2ccccc21	Pf growth 96h inconclusive
COc1cc(C2C=C(Nc3ccccc3)C(=O)N2c2ccccc2)ccc1O (stereo unspecified)	Pf growth 96h inconclusive, Shiga inhibitor 57, CHX counter 37, NS1 inh inconclusive
CCOC(=O)c1cnc2c(C)c(Cl)ccc2c1Nc1ccc(S(=O)(=O)Nc2ncccn2)cc1	none
Cc1cc(C)cc(NC(c2cccc(Cl)c2)c2nnc(-c3ccccc3)o2)c1 (stereo unspecified)	none (no result: Pf growth 96h, Shiga inhibitor, CHX counter, Pf growth 48h, NS1 inh)
CC(=O)Nc1ccc(S(=O)(=O)Nc2nnc(CC(C)(C)C)s2)cc1	Pf growth 96h inconclusive, Shiga inhibitor 76.5, CHX counter 21.5
COC(=O)c1ccccc1NC(=O)CCS(=O)(=O)c1ccc(Br)cc1	Sm TGR inh 10µM, Pf growth 96h inconclusive
Cc1cc(C)n2c(Nc3ccccc3)c(-c3ccccc3)nc2n1	none (no result: Pf growth 96h, Shiga inhibitor, CHX counter, Pf growth 48h, NS1 inh)
Cc1ccc(NC(=O)CN(C)C(=O)c2cccc(S(=O)(=O)NCc3cccs3)c2)cc1	Pf growth 48h inconclusive (no result: Shiga inhibitor, CHX counter, NS1 inh)
Cc1ccc(C=Nc2cccnc2N)cc1	Shiga inhibitor 13, CHX counter 19
CCOC(=O)C(=O)Nc1ccc(S(=O)(=O)Nc2nccs2)cc1	none
CC(C)(C)c1ccc(C(=O)CC(=O)c2cc(Cl)ccc2O)cc1	Pf growth 48h 4.7µM (no result: Pf growth 96h)
C=CCOC(=O)C1=C(C)OC(N)=C(C#N)C1c1ccc2c(c1)OCO2 (stereo unspecified)	Pf growth 96h 10µM
CCN(Cc1ccccc1)Cc1c(O)ccc2c(=O)c(-c3ccccc3Cl)coc12	none (no result: Pf growth 96h, Shiga inhibitor, CHX counter, Pf growth 48h, NS1 inh)
O=C(CNc1cccc(S(=O)(=O)N2CCCC2)c1)Nc1ccc(F)c(F)c1	Pf growth 96h 1.3µM, Pf growth 48h 1.5µM (no result: Shiga inhibitor, CHX counter, NS1 inh)
CN1C(=O)C(O)(CC(=O)c2cccc(-n3cccc3)c2)c2ccccc21 (stereo unspecified)	Pf growth 48h 9.3µM
NC(=O)CC(NC(=O)c1ccc(Br)cc1)c1ccc(N2CCCCCCC2)c([N+](=O)[O-])c1 (stereo unspecified)	Pf growth 96h 2.9µM, NS1 inh inconclusive
Cc1ccccc1CN1C[C@@H]2C[C@@H](c3cn[nH]c3-c3ccccc3)N3CCC[C@@]23C1=O	Pf growth 96h inconclusive, Pf growth 48h 1.7µM
Cc1c(/C=C/C(=O)c2ccccc2)cnn1C	Shiga inhibitor 180, CHX counter 53
CCc1nnc(NC(=O)c2ccc3ncsc3c2)s1	Shiga inhibitor 47, CHX counter 18
Cc1cc(C)cc(N(C(=O)c2csnn2)C(C(=O)NC2CCCCC2)c2ccccn2)c1 (stereo unspecified)	Pf growth 48h inconclusive
CCN1/C(=C/c2ccc3ccccc3[n+]2CCCS(=O)(=O)[O-])C=Cc2cc(C)ccc21	none
O=C(COc1ccccc1)Nc1ncccn1	none (no result: Pf growth 48h)
Cn1c(Cn2nnc3ccccc32)nnc1SCC(=O)N1c2ccccc2Sc2ccccc21	Pf growth 96h 10µM, Pf growth 48h inconclusive
CCn1c(=O)c2cc(C(=O)N(C)c3cc(Cl)c(OC)cc3OC)sc2c2ccccc21	none (no result: Pf growth 96h, Shiga inhibitor, CHX counter, Pf growth 48h, NS1 inh)
COc1ccc([C@H]2CC(=O)C=C(c3ccc(OC(F)(F)F)cc3)C2)cc1	none (no result: Shiga inhibitor, CHX counter, NS1 inh)
COc1ccccc1CN1CCNC(=O)C1CC(=O)N(C)Cc1ccon1 (stereo unspecified)	Sm TGR inh inconclusive
O=C(N/N=C/c1cc(Br)c(O)c(Br)c1)c1cc2c(ccc3ccccc32)o1	Pf growth 96h 13µM
CCN(C(=O)CSc1nnc(-c2ccncc2)n1Cc1ccccc1)C1CCS(=O)(=O)C1 (stereo unspecified)	none
COc1cccc(C(=O)N/N=C(\C)c2ccc(NC(=O)Cc3ccccc3)cc2)c1OC	Pf growth 96h inconclusive, CHX counter 18, Pf growth 48h inconclusive
CCCOc1ccc(C(=O)CCNc2ccc(C)c(Cl)c2)cc1	none
Cc1cc(C)nc(NS(=O)(=O)c2ccc(NC(=O)C3COc4ccccc4O3)cc2)n1 (stereo unspecified)	Pf growth 96h inconclusive
O=C(CN1CCN(C(=O)c2ccco2)CC1)Nc1ccccc1	none
COC(=O)c1cc2sccc2n1Cc1nc(-c2cccc(Cl)c2)oc1C	Pf growth 96h 9.3µM (no result: Pf growth 48h)
COc1ccc(NC(=O)CCC(=O)N(Cc2ccc(OC)c(OC)c2)c2nccs2)c(OC)c1	Pf growth 96h 2.9µM
N#C/C(=C\c1ccco1)C(=O)Nn1cnnc1	none
